# High-throughput results deposited in PubChem by National Center for Advancing Translational Sciences (NCATS).
# This is a sample that favours compounds with a hit; in the whole collection about 2.6% have one here.
# Cruzain inh noDet: qHTS Assay for Promiscuous and Specific Inhibitors of Cruzain (without detergent). Cruzipain (Trypanosoma cruzi), P25779. AID 1476, 2009. hit rate 2.3% among 200,000. purified cruzain, Z-FR-AMC fluorescence, no detergent. Potency, µM, for inactives: max response, negative = inhibition, hits mostly inhibitors;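 further: plate controls were enzyme without inhibitor for no effect and buffer without enzyme for full effect; nearly all actives have a fitted effect of over 40% in size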
# Target sequence (P25779 123-467 limits assumed): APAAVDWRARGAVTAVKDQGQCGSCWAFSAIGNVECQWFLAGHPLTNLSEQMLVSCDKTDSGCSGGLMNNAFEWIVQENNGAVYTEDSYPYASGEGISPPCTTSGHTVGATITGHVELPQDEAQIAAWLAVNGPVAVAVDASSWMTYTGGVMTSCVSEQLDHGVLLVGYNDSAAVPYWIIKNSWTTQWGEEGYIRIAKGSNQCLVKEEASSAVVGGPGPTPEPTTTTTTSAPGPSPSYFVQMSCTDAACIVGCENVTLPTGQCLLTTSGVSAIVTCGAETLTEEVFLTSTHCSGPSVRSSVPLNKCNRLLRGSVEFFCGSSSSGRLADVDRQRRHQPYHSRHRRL
#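 Detergent-free condition (0.00005% Triton X-100) in acetate buffer pH 5.5 with DTT. 1.5 nM enzyme and compound were pre-mixed 15 min, then 2 uM Z-FR-AMC substrate added; reaction progress from fluorescence change between first and third reads (60 s).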
# Cruzain Triton: qHTS Assay for Promiscuous and Specific Inhibitors of Cruzain (with detergent) | Cruzipain (Trypanosoma cruzi), P25779 | purified cruzain, Z-FR-AMC fluorescence, 0.01% Triton | Potency, µM, inactives show max response, negative = inhibition, hits mostly inhibitors | hit rate 0.43% among 200,000;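 further: plate controls were neutral wells for no effect and buffer without enzyme for full effect; nearly all actives have a fitted effect of over 40% in size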
#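 Cysteine protease activity tested under reducing, mildly acidic conditions (100 mM sodium acetate pH 5.5, 5 mM DTT) plus 0.01% Triton X-100. Cruzain 1.5 nM; substrate Z-FR-AMC 2 uM; 15 min compound preincubation at room temperature.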
# An asterisk follows results filed as active; ? = inconclusive. The call rests on the fitted dose curve; in most records, active means well fitted curve in the direction sought with a large enough effect; inconclusive means small, poorly fitted or top-dose-only effect, or another doubt; inactive means no such curve, though single readings can be large; an effect the other way counts as inactive or inconclusive. Potency means the concentration at half of the fitted maximal effect.
SMILES,Cruzain inh noDet,Cruzain Triton
c1cc2ccc3cccc4ccc(c1)c2c34,-13%,-1%
C=CCn1c(CNC(=O)c2ccco2)nnc1SCC(=O)N1c2ccccc2Sc2ccccc21,?,-1%
N#C/C(=C\c1ccc(OC(=O)c2ccc(Br)s2)cc1)c1nc2ccccc2[nH]1,5µM*,-4%
COc1cc(OC)cc(-c2nc3ccccc3c(=O)n2OC(=O)c2ccc(Br)cc2)c1,25µM*,-2%
COc1ccc(C2NC(=O)C(C)S2)cc1 (stereo not given),-1%,2%
Cc1ccc(OCCSc2nc3ccccc3n2CC(=O)N2CCOCC2)cc1,-2%,1%
CCOC(=O)c1c(C)[nH]c(C(=O)COC(=O)CNC(=O)c2ccccc2Cl)c1C,13µM*,11µM*
CC(C)Cn1c(-c2ccc(Br)o2)n[nH]c1=S,-5%,-2%
Cc1cccc(NC(=O)CS(=O)(=O)c2nc(-c3ccccc3)cn2-c2cccc(Cl)c2)c1C,10µM*,-23%
O=C(CSc1nc(-c2ccccc2)c(-c2ccccc2)o1)Nc1nncs1,6%,0%
Cc1cccc(Nc2nc(NCC3CCCO3)nc(N)c2[N+](=O)[O-])c1 (stereo not given),22%,-3%
N#CCCN/N=C(/Cc1nc2ccccc2[nH]1)c1ccc(Cl)cc1,25µM*,-1%
CCOc1ccc2nc(N3CCCCCC3)sc2c1,-6%,-1%
COc1ccc(NC(=O)C2Cc3ccccc3N2C(=O)c2ccccc2)cc1OC (stereo not given),-4%,9%
Cc1nn(-c2ccccc2)c2sc(C(=O)Nc3cccc(Br)c3)cc12,20µM*,-2%
N#C/C(=C\c1ccc(-c2ccccc2[N+](=O)[O-])o1)C(=O)Nc1nc(-c2cccs2)cs1,6.3µM*,-6%
O=C(NCC1CCCO1)C12CN(Cc3ccccc3)CC1C(c1cccc([N+](=O)[O-])c1)=NO2 (stereo not given),6%,0%
COc1cccc(C(=O)Nc2cc(C(=O)NCCc3ccccc3)ccc2Cl)c1,1%,2%
CCOC(=O)c1c(C)oc2nc(C)nc(NCCCN3CCN(c4cc(C)ccc4C)CC3)c12,-6%,-1%
Cc1nc(S/C(=C/c2ccc(-c3cccc(Cl)c3)o2)C(=O)O)n[nH]1,25µM*,3%
COc1cccc(/C(O)=C/c2nc3ccc(C(=O)NCCc4ccc(Cl)cc4)cc3[nH]c2=O)c1,25µM*,-7%
CC1Cc2cc(-c3csc(NC(=O)Cc4ccccc4)n3)ccc2N1S(C)(=O)=O (stereo not given),?,6%
Cc1ccc(CNc2ncnc3c2cnn3-c2ccc(C)cc2C)cc1,5%,-5%
COc1cccc(C2C(C(=O)Nc3ccc(Cl)cc3)=C(C)Nc3nc4ccccc4n32)c1OC (stereo not given),-6%,-2%
COc1ccc(-n2nnc(-c3nc(-c4cccs4)no3)c2N)cc1,10%,0%
SMILES,Cruzain inh noDet,Cruzain Triton
CCOC(=O)c1oc2ccccc2c1NC(=O)COc1cccc(OC)c1,0%,6%
O=S1(=O)N=C(Nc2ccc(N3CCOCC3)cc2)c2ccccc21,-19%,-4%
N#C/C(=C\c1ccc(N2CCCCC2)c([N+](=O)[O-])c1)c1nn(-c2ccccc2)c(N)c1C#N,20µM*,-4%
COc1ccccc1-c1cc(C(=O)Nc2cccnc2)no1,-5%,-3%
CN(C1CCCCC1)S(=O)(=O)c1ccc(NC(=O)CCC(=O)O)cc1,-8%,-2%
COc1ccc(/C=N/N=C2/NC(=O)C(c3ccccc3)(c3ccccc3)S2)cc1,3.2µM*,-2%
CC(OC(=O)c1ccccc1Br)C(=O)Nc1nc(-c2cccc([N+](=O)[O-])c2)cs1 (stereo not given),?,0%
CC(=O)N/N=C/c1cc(C)n(-c2ccc(Br)cc2)c1C,0%,-4%
CCOC(=O)CN1C(=O)C2(OCCCO2)c2ccccc21,-4%,7%
O=C(O)COc1cccc(-c2ocnc2-c2nc(-c3ccccc3)c(-c3ccccc3)o2)c1,7.9µM*,4%
COc1ccc2[nH]c(C)c(CCN3C(=O)C4C5C=CC(C5)C4C3=O)c2c1 (stereo not given),-9%,3%
Cc1ccc(N=c2c([N+](=O)[O-])nn(-c3ccccc3)n2O)c(C)c1,?,-7%
O=C(CCNC(=O)c1ccccc1)Oc1ccc([N+](=O)[O-])cc1,25µM*,-22%
C/C(=C\C1CCCCC1)C(NC(=O)c1ccc(C(F)(F)F)cc1)c1ccc(-c2ccccc2)cc1 (stereo not given),?,0%
O=C(OCC1CC(c2ccccc2)=NO1)c1ccc(Cl)cc1 (stereo not given),-10%,2%
O=C(CNC(=O)c1ccco1)OCC(=O)c1cccc2ccccc12,-20%,-7%
O=C(C1=NN(c2ccccc2)C2C(=O)N(c3ccccc3)C(=O)C12)c1ccccc1 (stereo not given),-23%,-4%
CSc1nc(NCc2ccccc2)c2c3c(sc2n1)CN(C)CC3,-21%,7%
CC1=Nc2cc(C(=O)NC3CCCC3)ccc2Sc2ccc(Br)cc21,?,-3%
O=C(Nc1ccc(Cl)cc1)Nc1nnc(CSCc2ccccc2Cl)s1,6.3µM*,-1%
Cc1nc(NC(=O)COC(=O)CCS(=O)(=O)c2ccccc2Cl)c(Cl)cc1Cl,-26%,22µM*
O=C(CSc1nc2ccccc2[nH]1)c1ccc2c(c1)OCO2,2.5µM*,-1%
CCn1c2ccccc2c2cc(NC(=O)C3CCN(S(=O)(=O)c4cccs4)CC3)ccc21,?,2%
CC(=O)OCC1OC(OC(C)=O)C(NC(=O)c2cccnc2)C(OC(C)=O)C1OC(C)=O (stereo not given),-3%,1%
N#Cc1cnn2cc(-c3ncc(C(F)(F)F)cc3Cl)cnc12,1%,1%
SMILES,Cruzain inh noDet,Cruzain Triton
Cc1ccc(CCC(=O)Nc2ncc(Cc3cccc(Cl)c3Cl)s2)o1,13µM*,1%
CCc1ccc(-c2csc(NC(=O)COC(=O)CCc3nc4ccccc4s3)n2)cc1,13µM*,-3%
O=[N+]([O-])c1ccc(N2CCN(S(=O)(=O)c3ccc(Cl)c(Cl)c3)CC2)cc1NCCN1CCOCC1,6%,-5%
CCOC(=O)/C(C#N)=C/Nc1cc(OC)ccc1OC,-6%,-8%
CCOC(=O)c1c(C)[nH]c(C(=O)COC(=O)CN2C(=O)C3CCCCC3C2=O)c1C (stereo not given),24%,-9%
Cc1cc(/C=C2/NC(=O)N(Cc3ccccc3F)C2=O)c(C)n1C,25µM*,-6%
Cc1ccc(-c2nnn(CC(=O)N(c3ccccc3)C(C(=O)NC3CCCC3)c3ccco3)n2)o1 (stereo not given),10µM*,1%
Clc1ccc2nc(CSc3nc4ccccc4o3)cn2c1,-6%,-16%
COC(=O)NCC(c1cccnc1)N1CCN(c2ccccc2F)CC1 (stereo not given),-2%,10%
O=C(CS(=O)(=O)c1nc(-c2ccc(Cl)cc2)cn1-c1ccccc1)Nc1ccc(F)cc1F,25µM*,-22%
O=C(CCCCCn1c(=O)c2sccc2n(CC(=O)Nc2cc(C(F)(F)F)ccc2Cl)c1=O)NCc1ccccc1Cl,16µM*,-7%
CCSc1nnc(NC(=O)c2cc(-c3ccc(C)c(C)c3O)n[nH]2)s1,4µM*,-2%
Cc1ccc(/C(C#N)=C/c2cccc([N+](=O)[O-])c2)cc1,1%,2%
CC(C)CC(C(=O)Nc1oc(-c2ccccc2)c(-c2ccccc2)c1C#N)N1C(=O)c2ccccc2C1=O (stereo not given),3.2µM*,-3%
CC(=O)NC(C)Cc1ccccc1 (stereo not given),2%,2%
